14 compounds from PubChem BioAssay (NCI) can be followed below.

Among the test systems are NCI-H23 lung; NCI-H226 lung; HOP-62 NSCLC; NCI-H460 lung; HOP-92 NSCLC; NCI-H522 lung; A549/ATCC NSCLC; 786-0 renal; COLO 205 colon; NCI-H322M lung.
Assay in all cases: NCI-60 one-dose screen, 48 h (100 = growth as untreated, 0 = no growth, -100 = all killed)
What all share (details): 10 µM unless noted

The panel holds about 83,000 compounds, 20% with a hit somewhere; the sample as a whole holds those more often.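 Single-dose data. Exposure time 48 hours. Values below 10 considered active.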 Unmarked numbers belong to inactive results. The source made the active and inactive calls.

In the case of `COc1cc(-c2ccc(/C=N/NC(=O)c3[nH]c4ccc(Br)cc4c3-c3ccccc3)s2)cc(OC)c1OC`, the growth with NCI-H23 lung is 68.2%; with NCI-H226 lung, 54.4%; in the test with HOP-62 NSCLC it was 74.2%; with NCI-H460 lung, 75.7%; in the test on HOP-92 NSCLC, 69.7%; in the test on NCI-H522 lung, 83.2%. Also, the growth was 77.1% in the test on A549/ATCC NSCLC, 58.3% with 786-0 renal and 108% in the test with COLO 205 colon.
Consider `CN1CCN(c2ccc3c(c2)nc(NNC(=O)c2cnccn2)c2cccn23)CC1`, for which the growth was 1.16% (active) with NCI-H23 lung; -7.98% (active) in the test on NCI-H226 lung; -24.4% (active) with HOP-62 NSCLC; 2.41% (active) in the test with NCI-H460 lung; -29.3% (active) with HOP-92 NSCLC; -16.7% (active) in the test on NCI-H522 lung. The growth in the test on A549/ATCC NSCLC is 0.0581% (active); with 786-0 renal, -95.5% (active); with COLO 205 colon, -64% (active).
In the case of `Cc1ccc(C(=O)NN2C(=O)/C(=C/C=C/c3ccc([N+](=O)[O-])o3)SC2=S)cc1`, the growth is -84% (active) in the test on NCI-H23 lung; -95.6% (active) with NCI-H226 lung; -70% (active) with HOP-62 NSCLC; -57.6% (active) in the test with NCI-H460 lung; -90.7% (active) with NCI-H522 lung; -76.5% (active) in the test on A549/ATCC NSCLC. The figures for the growth in the test on 786-0 renal and in the test on COLO 205 colon were -86% (active) and -83.9% (active), respectively.
For `CC(C)c1sc(NC(=O)c2cc(NC(=O)c3cc(NC(=O)c4nccn4C)cn3C)cn2C)nc1C(=O)NCCCN(C)C`, the growth with NCI-H23 lung was 75.3%; in the test on NCI-H226 lung it was 71.2%; with HOP-62 NSCLC, 80.1%; in the test with NCI-H460 lung, 118%; with HOP-92 NSCLC, -0.363% (active); in the test on NCI-H522 lung, 38.3%. Further, the figures for the growth with A549/ATCC NSCLC, in the test on 786-0 renal and with COLO 205 colon were 106%, 104% and 69.1%, respectively.
`CSc1ccccc1NC(=O)c1ccc2nnn(/C(C#N)=C/c3ccccn3)c2c1`: the growth was -96.6% (active) in the test with NCI-H23 lung; -94.6% (active) in the test with NCI-H226 lung; 6.29% (active) in the test with HOP-62 NSCLC; -44% (active) in the test on NCI-H460 lung; -80.8% (active) in the test on HOP-92 NSCLC; -96.4% (active) in the test with NCI-H522 lung. Besides, the growth in the test on A549/ATCC NSCLC is -27.2% (active); in the test on 786-0 renal, -98.5% (active); in the test on COLO 205 colon it was -83.1% (active).
Turning to `COc1ccc(C(=O)Nc2n[nH]c(Nc3ccccc3)c2C#N)cc1`, the growth in the test on NCI-H23 lung is 110%; in the test on NCI-H226 lung it was 117%; with HOP-62 NSCLC it was 124%; in the test on NCI-H460 lung it was 101%; in the test on HOP-92 NSCLC, 125%; with NCI-H522 lung, 104%. In addition, the growth with A549/ATCC NSCLC is 117%; in the test on 786-0 renal, 104%; in the test on COLO 205 colon it was 106%.
As to `O=C(/C=C/c1cccc(OCc2ccc(F)cc2)c1)c1nc2ccccc2[nH]1`, the growth in the test on NCI-H23 lung is 73%; in the test with NCI-H226 lung it was 42.2%; in the test on NCI-H322M lung, 114%; in the test with NCI-H460 lung, 76.8%; with HOP-92 NSCLC, 27.5%; in the test with NCI-H522 lung it was 63.5%. Also, the growth is 49.5% in the test with A549/ATCC NSCLC, -46.1% (active) in the test on 786-0 renal and 13.8% in the test on COLO 205 colon.
In the case of `Cc1ccc2c(N)c(C(=O)Nc3ccc(-c4ccccc4)cc3)sc2n1`, the growth was 42.2% in the test with NCI-H23 lung; 45.1% in the test on NCI-H226 lung; 63.5% with HOP-62 NSCLC; 73% with NCI-H460 lung; 27.1% in the test on HOP-92 NSCLC; 53.9% with NCI-H522 lung. Moreover, the growth in the test on A549/ATCC NSCLC was 81.5%; in the test on 786-0 renal, 69.3%; in the test with COLO 205 colon, 90.9%.
`CC1(C)CC[C@]2(C(=O)Nc3ccc(Br)cc3)CC[C@]3(C)C(=CCC4[C@@]5(C)C[C@@H](O)[C@H](O)[C@@](C)(CO)C5CC[C@]43C)C2C1` (stereo not given in full): the growth in the test on NCI-H23 lung was 9.43% (active); with NCI-H226 lung it was -28.6% (active); with HOP-62 NSCLC, 5.6% (active); in the test with NCI-H460 lung, -42.1% (active); in the test with HOP-92 NSCLC, -53.4% (active); with NCI-H522 lung, -31.3% (active). Besides, the values for the growth with A549/ATCC NSCLC, in the test with 786-0 renal and in the test with COLO 205 colon were 17.2%, -28.2% (active) and -74.1% (active), respectively.
On to `COc1ccc2[nH]cc(-c3nc(N)nnc3-c3cn(C)c4ncccc34)c2c1`, for which the growth in the test on NCI-H23 lung is 69.9%; in the test with NCI-H226 lung, 66.4%; in the test with NCI-H322M lung it was 69.6%; in the test on NCI-H460 lung, 25%; in the test on HOP-92 NSCLC it was 81.2%; in the test with NCI-H522 lung, 34.3%. For the same compound, the growth was 51.2% in the test with A549/ATCC NSCLC, 64.2% in the test on 786-0 renal and 44.5% in the test with COLO 205 colon.
As to `COc1ccc(C(=O)/C=C/c2cccnc2)cc1S(N)(=O)=O`, the growth with NCI-H23 lung was 22.3%; in the test with NCI-H226 lung, 77.3%; in the test on HOP-62 NSCLC, 27.5%; with NCI-H460 lung, 19.9%; in the test on HOP-92 NSCLC it was 56.5%; with NCI-H522 lung, -67.8% (active). The growth is 42.7% with A549/ATCC NSCLC, 50.4% with 786-0 renal and 23.9% in the test on COLO 205 colon.
As to `CC1=C(C(=O)OCc2ccccc2)C(c2ccc(-n3cncn3)cc2)n2c(nc3ccccc32)N1` (stereo not given), the growth is 86% in the test with NCI-H23 lung; 77.6% in the test on NCI-H226 lung; 64.6% with HOP-62 NSCLC; 28.1% in the test on NCI-H460 lung; 73.9% with HOP-92 NSCLC; 19.3% in the test on NCI-H522 lung. Also, the figures for the growth in the test on A549/ATCC NSCLC, in the test on 786-0 renal and in the test with COLO 205 colon were 60.1%, 69.2% and 37.9%, respectively.
In the case of `COC(=O)/C=C/c1cccc2c1C(=O)NC(C)(c1cc3ccccc3oc1=O)N2` (stereo not given), the growth in the test on NCI-H226 lung is 63.1%; with NCI-H322M lung, 93.7%; in the test on HOP-62 NSCLC it was 72.4%; in the test with NCI-H460 lung, 44.5%; in the test on HOP-92 NSCLC, 50.7%; in the test with NCI-H522 lung, 62%. For the same compound, the growth is 67.9% with A549/ATCC NSCLC, 58.9% with 786-0 renal and 63.1% with COLO 205 colon.
As to `COc1cc2oc(-c3cccc(NC(=O)[C@H](CC(N)=O)NC(=O)OC(C)(C)C)c3)cc(=O)c2c(OC)c1OC`, the growth in the test on NCI-H226 lung is 92.7%; in the test with NCI-H322M lung, 101%; in the test with HOP-62 NSCLC, 104%; in the test on NCI-H460 lung, 89.1%; in the test with HOP-92 NSCLC, 74.9%; in the test with NCI-H522 lung it was 73.7%. The figures for the growth in the test with A549/ATCC NSCLC, in the test on 786-0 renal and in the test with COLO 205 colon were 95%, 88.2% and 109%, respectively.
